AMA1 RON2 block: qHTS for Inhibitors of AMA1-RON; Towards Development of Antimalarial Drug Lead: Primary Screen. Potency, µM (top dose mostly 58.2 µM), for inactives: at the highest dose activity change, negative = inhibition, actives largely listed as inhibitors. 360,000 tested, 0.2% active. Plasmodium falciparum AMA1 (3D7) - RON2 peptide interaction. AlphaScreen AMA1-biotinylated RON2 peptide binding;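 further: potency means the concentration at half of the fitted maximal effect; 0% = vehicle wells and -100% = peptide control; nearly all actives have a fitted effect of over 45% in size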
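AMA1 (3D7) with his tag at 25 nM final met compounds first, then biotinylated RON2 peptide at 25 nM; detection used donor plus acceptor beads, 10 µg/mL apiece, read by AlphaScreen after 30 min at room temperature.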
SARS PLP yeast: qHTS of Yeast-based Assay for SARS-CoV PLP; Potency, µM (top dose mostly 32.9 µM), without a hit: at the top dose activity, positive = growth rescue, usual class: activators; S. cerevisiae expressing SARS-CoV PLpro, growth rescue; 330,000 tested, 0.19% active; calls by dose curve; further: potency means the concentration at half of the fitted maximal effect; 0% is about no effect; nearly all actives have a fitted effect of over 55% in size
Pf growth 48h: Primary qHTS for delayed death inhibitors of the malarial parasite plastid, 48 hour incubation; P. falciparum luciferase growth in erythrocytes, 48 h; Potency, µM (highest dose often 28.7 µM), for the others: top-dose activity change, negative = inhibition, usual class: inhibitors; 310,000 tested, 5.9% active; further: potency means the concentration at half of the fitted maximal effect; on the % scale 0 is the no-effect control and ±100 the full control effect
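First compound was added to culture medium, then infected red cells at 0.1% parasitemia and 2% hematocrit (final). After incubation at 37 C under 5% CO2, luciferase detection reagent was dispensed and light output recorded.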
Pf growth 96h: Primary qHTS for delayed death inhibitors of the malarial parasite plastid, 96 hour incubation. P. falciparum luciferase reporter growth, 96 h. Potency, µM (doses to about 28.7 µM), without a hit: at the highest dose activity change, negative = inhibition, usual class: inhibitors. 320,000 tested, 6.9% active; further: potency means the concentration at half of the fitted maximal effect; on the % scale 0 is the no-effect control and ±100 the full control effect
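Two parasite generations (96 h, 37 C, 5% CO2) of compound exposure in infected erythrocytes (0.05% parasitemia, 2% hematocrit). Luciferase-reporter P. falciparum; decreased luminescence indicates inhibited growth, aimed at apicoplast-acting delayed death.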
Shiga inhibitor: A qHTS for Small Molecule Inhibitors of Shiga Toxin; Vero cells, Shiga toxin protein synthesis inhibition reporter; inhibition, % at 38.7 µM; 290,000 tested, 9.2% active; AID 2315, 2010; in the data active means inhibition mostly above about 28%, no sharp cut-off; inactive means mostly below about 43%; further: 0% is about no effect
CHX counter: Cycloheximide Counterscreen for Small Molecule Inhibitors of Shiga Toxin | 300,000 tested, 12% active | AID 2314, 2010 | max response, % | cell reporter, cycloheximide protein synthesis inhibition counterscreen; in the data active means max response mostly above about 13%, no sharp cut-off; inactive means mostly below about 14%; further: read at 38.3 µM for the half of the compounds with a filed dose; 0% is about no effect
* = called active by the depositor; ? = inconclusive; . = not tested or not shown; [ ] = another dose, or the depositor's remark. Rows were chosen to be rich in hits. Some 19% of all compounds tested hit in one or more screens of this group. Unless noted, the call rests on the fitted dose curve; in most records, active means well fitted curve in the direction sought with a large enough effect; inconclusive means small, poorly fitted or top-dose-only effect, or another doubt; inactive means no such curve, though single readings can be large; an effect the other way counts as inactive or inconclusive.

SMILES	AMA1 RON2 block	SARS PLP yeast	Pf growth 48h	Pf growth 96h	Shiga inhibitor	CHX counter
Oc1ccccc1Nc1ncnc2c1oc1ccccc12	-6.4%	-5.0%	?	?	46.3	38.5*
CC1=C(C(=O)OCc2ccccc2)C(c2ccc3ccccc3c2)NC(=O)N1CCCC(=O)O (centres undefined)	-27.1%	-3.0%	2.2%	68.2%	-3.5	-1.0
CCN(CC)C(=O)Cn1nc(-c2ccc(Cl)cc2)c2ccccc2c1=O	0.0%	2.5%	1.5%	-26.3%	17.1	-0.4
CN(CC(=O)Nc1ccccc1Cl)C1CCCCC1	1.8%	-0.9%	32.2%	?	14.7	7.0
NS(=O)(=O)c1cccc(NC(=O)c2cc(=O)c3ccccc3o2)c1	-3.8%	-2.7%	17.1%	-2.1%	10.5	-0.5
C=CCNC(=S)Nc1cccc(NC(=S)NCC=C)c1	41.0%	15.2%	13.1µM*	?	-9.9	1.2
CC1Cc2ccccc2N1C(=O)COC(=O)CCc1nc2ccccc2c(=O)[nH]1 (centres undefined)	10.3%	-0.3%	-6.8%	11.2%	-9.8	-4.4
Cc1cc(NC(=O)c2ccc(Cl)cc2)cc(C)c1OCC(=O)N1CCOCC1	6.5%	-7.2%	-3.2%	0.0%	76.7*	32.7*
CCc1ccc(O)c(CNCCNCc2cc(CC)ccc2O)c1	57.0%	4.2%	6.57µM*	5.86µM*	.	.
COC(=O)Cn1c(C)nc2c(sc3nc(C)cc(C)c32)c1=O	-1.0%	-0.5%	141.6%	83.9%	111.2*	48.7*
CCc1nc(N2CCN(C(=O)CCl)CC2)c2c3c(sc2n1)CC(C)CC3 (centres undefined)	-11.7%	-0.8%	?	-67.3%	35.9	10.9*
CCOC(=O)c1ccccc1NC(=O)CSc1nnc(C(C)C)n1CC	2.7%	10.9%	-22.0%	-11.8%	-3.9	-2.2
Cc1ccc2oc(=O)c3cc(C(=O)NCCCN4CCCCCC4)sc3c2c1	4.2%	7.8%	?	43.4%	1.1	-6.5
CCC(O)CNc1nc(SC)nc2sc3c(c12)CCN(C)C3 (centres undefined)	5.9%	2.3%	.	.	-10.0	-0.5
COc1cccc(/C=C2\NC(=O)NC2=O)c1O	-8.5%	0.5%	75.7%	0.928µM*	40.6*	24.3
COCC(=O)NC1CCN(C(=O)Nc2ccc(Br)cc2)CC1	1.4%	1.5%	-6.8%	.	-7.2	12.3
C#CCOc1c(/C=C\c2nc(O)c([N+](=O)[O-])c(=O)[nH]2)cc(Br)cc1OC	-3.1%	3.7%	5.22µM*	?	.	-3.3
C=CCNc1nc(C(=O)OCC(=O)Nc2c(Cl)cccc2C(F)(F)F)cs1	27.5%	1.4%	6.3%	67.6%	.	.
CC(C)c1ccc(CNCCCSc2ncccn2)cc1	54.8%	-1.3%	5.2%	13.1µM*	-11.3	1.0
NC1=NC(c2ccc(Cl)cc2)N(c2ccc(S(N)(=O)=O)cc2)C(N)=N1 (centres undefined)	4.3%	2.6%	?	9.28µM*	-5.9	22.8
Cc1ccc(-c2cnc(NC(=O)CCC(=O)N3CCCCC3)n2C)cc1	59.8%	-10.1%	55.1%	11.7µM*	32.4	8.2
Cc1cccc(NC(=S)NCc2cccs2)c1	-11.0%	1.1%	4.2%	24.6%	10.3	8.1
Cc1ccsc1C(=O)OCC(=O)c1ccc[nH]1	-0.7%[11.6 µM]	6.8%	467.5%	326.4%	.	.
O=C(COc1ccc(F)cc1)c1ccc2c(c1)CCCC2	80.8%	.	.	.	.	.
COC(=O)c1sccc1-c1ccc(C(=O)Nc2ccccc2)o1	-10.4%	-11.3%	134.6%	141.7%	74.9*	78.0*
SMILES	AMA1 RON2 block	SARS PLP yeast	Pf growth 48h	Pf growth 96h	Shiga inhibitor	CHX counter
COc1ccc(N(C(=O)c2snc(C(N)=O)c2N)C(C(=O)NC2CCCC2)c2cc(OC)ccc2OC)c(OC)c1 (centres undefined)	11.5%	1.2%	1.85µM*	-9.7%	15.2	-1.6
CC(=O)Nc1ccc(NC(=O)C(C)OC(=O)c2ccc(S(=O)(=O)N3CCCCCC3)cc2)cc1 (centres undefined)	2.1%	-1.1%	.	.	.	.
O=S(=O)([N-]c1nc2ccccc2nc1-[n+]1ccc(-c2ccncc2)cc1)c1ccccc1	6.6%	-0.1%	?	?	92.0*	33.6*
Cc1cc(C(=O)CCC(=O)Nc2ncccc2O)c(C)s1	3.3%	-5.6%	26.0%	51.3%	.	.
COc1cc(C(=O)OCC(=O)N2CCCCC2C)ccc1OCc1c(C)noc1C (centres undefined)	-3.4%	-3.1%	9.28µM*	?	41.6	8.9
COc1cccc(C(=O)O/N=C(\N)c2ccc([N+](=O)[O-])cc2)c1OC	-2.4%	-4.6%	65.0%	?	75.6*	75.1*
NC(=O)CN1C(=O)NC2(CCCc3sccc32)C1=O (centres undefined)	3.7%	-0.6%	-5.5%	1.0%	3.4	5.1
CCN(CCCl)c1cc(CN(C)C)cc(NC(=O)c2ccc(C(=O)Nc3cc(CN(C)C)cc(N(CC)CCCl)c3)cc2)c1	25.1µM*	.	.	.	.	.
COc1cccc(NS(=O)(=O)NC(=O)c2c[nH]c3ccccc23)c1	-9.3%	1.6%	11.7µM*	71.6%	53.0	45.3*
O=C(Nc1cccc(S(=O)(=O)N2CCCCC2)c1)C1CC(=O)N(Cc2ccccc2)C1 (centres undefined)	-3.8%	-2.9%	13.1µM*	?	.	.
CC(C)(C)C1CCN2CCC[C@](c3ccccc3)(C1)C2OCCCO (some centres undefined)	-1.3%	.	.	.	.	.
CCc1ccccc1NC(=O)Nc1ccsc1C(=O)OC	-13.3%	-12.7%	-12.1%	275.1%	27.6	12.8
CC(C)c1nc(SCC(=O)N2CCc3ccccc32)n[nH]1	19.2%	-1.1%	76.2%	35.2%	47.3	20.8*
c1ccc(N/N=C(\Cc2nc3ccccc3[nH]2)c2ccccc2)cc1	75.9%	-50.1%	-85.9%	?	47.8*	52.3*
COc1ccc2cc(C(=O)C3CCCN(C(=O)c4ccnn4C)C3)ccc2c1 (centres undefined)	0.0%	-0.1%	?	?	39.3*	17.6
O=C(CSc1nnc(-c2ccc(O)cc2)n1Cc1ccccc1)NNC(=O)c1ccc(Br)cc1	66.2%	-11.5%	3.8%	?	-10.6	-0.8
COc1ccc(C(=O)NCCN2CCOCC2)cc1S(=O)(=O)Nc1ccc(C)cc1	5.0%	-1.1%	-3.3%	-23.4%	.	.
COc1ccc(CCn2c(C)cc(C(=O)CSc3nc(N)cc(=O)[nH]3)c2C)cc1	-3.3%	3.7%	?	9.28µM*	-16.3	-1.5
Cn1cccc1C(=O)OCc1ccc(C(C)(C)C)cc1	?	-1.7%	127.6%	83.5%	98.4*	31.8*
